The text below walks through data of PMC11006913.

Substitutions are numbered along the chain they refer to.

What all share (assay): PBM; 200 nM protein, PBS
Common to all, as to conditions: dsDNA, one strand shown

For test [1], the target named is T1, PAX4 (Homo sapiens, UniProt O43316 9-242, R200K).
T1 sequence: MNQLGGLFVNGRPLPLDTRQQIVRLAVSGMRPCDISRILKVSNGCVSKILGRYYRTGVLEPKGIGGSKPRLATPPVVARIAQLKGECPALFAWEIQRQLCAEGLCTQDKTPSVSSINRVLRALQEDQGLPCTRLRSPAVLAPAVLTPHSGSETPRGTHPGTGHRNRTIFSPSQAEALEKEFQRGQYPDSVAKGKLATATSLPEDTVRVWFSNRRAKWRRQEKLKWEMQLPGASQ

For test [2], the target named is T2, PAX4 (Homo sapiens, UniProt O43316 9-242).
T2 sequence: T1 sequence with K192R

Test [3] deals with T3, PAX4 (Homo sapiens, UniProt O43316 9-242, R200Q).
T3 sequence: T1 sequence with K192Q

Test [4] deals with T4, PAX4 (Homo sapiens, UniProt O43316 9-242, F177V).
T4 sequence: T1 sequence with F169V, K192R

The target in test [5] is T5, PAX4 (Homo sapiens, UniProt O43316 9-242, F177Y).
T5 sequence: T1 sequence with F169Y, K192R

The target of test [6] is T6, PAX4 (Homo sapiens, UniProt O43316 9-242, R227W).
T6 sequence: T1 sequence with K192R, R219W

Test [7] has as its target PROP1 (Homo sapiens, UniProt O75360 56-141).
Test [8] has as its target PROP1 (Homo sapiens, UniProt O75360 56-141, R99H).
The target of test [9] is PROP1 (Homo sapiens, UniProt O75360 56-141, F88S).
PROP1 (Homo sapiens, UniProt O75360 56-141, F88S), sequence (O75360 56-141 F88S): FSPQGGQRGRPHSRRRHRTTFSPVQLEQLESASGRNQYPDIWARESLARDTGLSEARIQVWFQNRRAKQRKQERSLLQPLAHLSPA

PROP1 (Homo sapiens, UniProt O75360 56-141), sequence (O75360 56-141): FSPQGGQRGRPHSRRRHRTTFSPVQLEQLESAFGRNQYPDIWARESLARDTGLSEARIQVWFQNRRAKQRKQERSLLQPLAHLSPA
PROP1 (Homo sapiens, UniProt O75360 56-141, R99H), sequence (O75360 56-141 R99H): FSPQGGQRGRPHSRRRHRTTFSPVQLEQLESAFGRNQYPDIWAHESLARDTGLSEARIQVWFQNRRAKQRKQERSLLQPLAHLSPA

For the sequence AAGCGCTT, the binding signal was 9.65 upbm affinity estimate (log intensity, higher = more binding, comparable within an allelic series) with PAX4 [1]; 9.81 upbm affinity estimate (log intensity, higher = more binding, comparable within an allelic series) in the test with PAX4 [2]; 9.56 upbm affinity estimate (log intensity, higher = more binding, comparable within an allelic series) in the test with PAX4 [3]; 9.61 upbm affinity estimate (log intensity, higher = more binding, comparable within an allelic series) with PAX4 [4]; 9.5 upbm affinity estimate (log intensity, higher = more binding, comparable within an allelic series) with PAX4 [5]; 9.68 upbm affinity estimate (log intensity, higher = more binding, comparable within an allelic series) in the test with PAX4 [6].
Regarding CAGCCGGG, the binding signal with PAX4 [1] is 9.16 upbm affinity estimate (log intensity, higher = more binding, comparable within an allelic series); in the test with PAX4 [2], 9.21 upbm affinity estimate (log intensity, higher = more binding, comparable within an allelic series); in the test with PAX4 [3] it was 9.22 upbm affinity estimate (log intensity, higher = more binding, comparable within an allelic series); in the test with PAX4 [4], 9.02 upbm affinity estimate (log intensity, higher = more binding, comparable within an allelic series); with PAX4 [5], 9.05 upbm affinity estimate (log intensity, higher = more binding, comparable within an allelic series); with PAX4 [6], 9.17 upbm affinity estimate (log intensity, higher = more binding, comparable within an allelic series).
Regarding CGAATTAG, the binding signal was 11.9 upbm affinity estimate (log intensity, higher = more binding, comparable within an allelic series) with PAX4 [1]; 12.5 upbm affinity estimate (log intensity, higher = more binding, comparable within an allelic series) in the test with PAX4 [2]; 12 upbm affinity estimate (log intensity, higher = more binding, comparable within an allelic series) with PAX4 [3]; 10.3 upbm affinity estimate (log intensity, higher = more binding, comparable within an allelic series) with PAX4 [4]; 11.1 upbm affinity estimate (log intensity, higher = more binding, comparable within an allelic series) in the test with PAX4 [5]; 10.9 upbm affinity estimate (log intensity, higher = more binding, comparable within an allelic series) with PAX4 [6].
As to CGTTGGCC, the binding signal was 9.3 upbm affinity estimate (log intensity, higher = more binding, comparable within an allelic series) with PAX4 [1]; 9.3 upbm affinity estimate (log intensity, higher = more binding, comparable within an allelic series) in the test with PAX4 [2]; 9.53 upbm affinity estimate (log intensity, higher = more binding, comparable within an allelic series) with PAX4 [3]; 9.43 upbm affinity estimate (log intensity, higher = more binding, comparable within an allelic series) with PAX4 [4]; 9.4 upbm affinity estimate (log intensity, higher = more binding, comparable within an allelic series) with PAX4 [5]; 9.45 upbm affinity estimate (log intensity, higher = more binding, comparable within an allelic series) in the test with PAX4 [6].
As for CTAATTCA, the binding signal with PAX4 [1] was 11.7 upbm affinity estimate (log intensity, higher = more binding, comparable within an allelic series); with PAX4 [2] it was 12.2 upbm affinity estimate (log intensity, higher = more binding, comparable within an allelic series); in the test with PAX4 [3], 11.6 upbm affinity estimate (log intensity, higher = more binding, comparable within an allelic series); with PAX4 [4], 10.5 upbm affinity estimate (log intensity, higher = more binding, comparable within an allelic series); with PAX4 [5], 11 upbm affinity estimate (log intensity, higher = more binding, comparable within an allelic series); with PAX4 [6] it was 11 upbm affinity estimate (log intensity, higher = more binding, comparable within an allelic series).
For the sequence CCGCGAGC, the binding signal was 9.36 upbm affinity estimate (log intensity, higher = more binding, comparable within an allelic series) with PAX4 [1]; 9.36 upbm affinity estimate (log intensity, higher = more binding, comparable within an allelic series) in the test with PAX4 [2]; 9.27 upbm affinity estimate (log intensity, higher = more binding, comparable within an allelic series) with PAX4 [3]; 9.16 upbm affinity estimate (log intensity, higher = more binding, comparable within an allelic series) in the test with PAX4 [4]; 9.2 upbm affinity estimate (log intensity, higher = more binding, comparable within an allelic series) in the test with PAX4 [5]; 9.31 upbm affinity estimate (log intensity, higher = more binding, comparable within an allelic series) with PAX4 [6].
Regarding CTTCGTTC, the binding signal with PAX4 [1] was 9.33 upbm affinity estimate (log intensity, higher = more binding, comparable within an allelic series); in the test with PAX4 [2] it was 9.37 upbm affinity estimate (log intensity, higher = more binding, comparable within an allelic series); with PAX4 [3] it was 9.51 upbm affinity estimate (log intensity, higher = more binding, comparable within an allelic series); in the test with PAX4 [4] it was 9.56 upbm affinity estimate (log intensity, higher = more binding, comparable within an allelic series); with PAX4 [5] it was 9.5 upbm affinity estimate (log intensity, higher = more binding, comparable within an allelic series); with PAX4 [6], 9.58 upbm affinity estimate (log intensity, higher = more binding, comparable within an allelic series).
As for GCGAATTA, the binding signal with PAX4 [1] is 11.6 upbm affinity estimate (log intensity, higher = more binding, comparable within an allelic series); with PAX4 [2], 12.1 upbm affinity estimate (log intensity, higher = more binding, comparable within an allelic series); with PAX4 [3], 11.5 upbm affinity estimate (log intensity, higher = more binding, comparable within an allelic series); with PAX4 [4], 10.3 upbm affinity estimate (log intensity, higher = more binding, comparable within an allelic series); in the test with PAX4 [5], 10.8 upbm affinity estimate (log intensity, higher = more binding, comparable within an allelic series); with PAX4 [6], 10.8 upbm affinity estimate (log intensity, higher = more binding, comparable within an allelic series).
For the sequence ATGTATTA, the binding signal is 11.5 upbm affinity estimate (log intensity, higher = more binding, comparable within an allelic series) with PAX4 [1]; 11.8 upbm affinity estimate (log intensity, higher = more binding, comparable within an allelic series) in the test with PAX4 [2]; 11.4 upbm affinity estimate (log intensity, higher = more binding, comparable within an allelic series) in the test with PAX4 [3]; 10.8 upbm affinity estimate (log intensity, higher = more binding, comparable within an allelic series) with PAX4 [4]; 11 upbm affinity estimate (log intensity, higher = more binding, comparable within an allelic series) with PAX4 [5]; 11 upbm affinity estimate (log intensity, higher = more binding, comparable within an allelic series) with PAX4 [6].
Take ATACATAT: the binding signal in the test with PAX4 [1] is 10.7 upbm affinity estimate (log intensity, higher = more binding, comparable within an allelic series); in the test with PAX4 [2] it was 10.7 upbm affinity estimate (log intensity, higher = more binding, comparable within an allelic series); with PAX4 [3] it was 10.8 upbm affinity estimate (log intensity, higher = more binding, comparable within an allelic series); with PAX4 [4] it was 10.6 upbm affinity estimate (log intensity, higher = more binding, comparable within an allelic series); in the test with PAX4 [5], 10.6 upbm affinity estimate (log intensity, higher = more binding, comparable within an allelic series); with PAX4 [6] it was 10.6 upbm affinity estimate (log intensity, higher = more binding, comparable within an allelic series).
For CGCGCGCC, the binding signal in the test with PAX4 [1] is 9.3 upbm affinity estimate (log intensity, higher = more binding, comparable within an allelic series); in the test with PAX4 [2], 9.28 upbm affinity estimate (log intensity, higher = more binding, comparable within an allelic series); in the test with PAX4 [3], 9.36 upbm affinity estimate (log intensity, higher = more binding, comparable within an allelic series); with PAX4 [4], 9.21 upbm affinity estimate (log intensity, higher = more binding, comparable within an allelic series); with PAX4 [5], 9.31 upbm affinity estimate (log intensity, higher = more binding, comparable within an allelic series); with PAX4 [6] it was 9.28 upbm affinity estimate (log intensity, higher = more binding, comparable within an allelic series).
In the case of CTGGGCCC, the binding signal in the test with PAX4 [1] is 9.08 upbm affinity estimate (log intensity, higher = more binding, comparable within an allelic series); with PAX4 [2], 8.93 upbm affinity estimate (log intensity, higher = more binding, comparable within an allelic series); with PAX4 [3], 9.11 upbm affinity estimate (log intensity, higher = more binding, comparable within an allelic series); with PAX4 [4], 8.97 upbm affinity estimate (log intensity, higher = more binding, comparable within an allelic series); with PAX4 [5] it was 9.09 upbm affinity estimate (log intensity, higher = more binding, comparable within an allelic series); with PAX4 [6] it was 9.02 upbm affinity estimate (log intensity, higher = more binding, comparable within an allelic series).
For the sequence ACTAATTC, the binding signal is 11.6 upbm affinity estimate (log intensity, higher = more binding, comparable within an allelic series) with PAX4 [1]; 12.1 upbm affinity estimate (log intensity, higher = more binding, comparable within an allelic series) in the test with PAX4 [2]; 11.8 upbm affinity estimate (log intensity, higher = more binding, comparable within an allelic series) in the test with PAX4 [3]; 10.4 upbm affinity estimate (log intensity, higher = more binding, comparable within an allelic series) with PAX4 [4]; 10.9 upbm affinity estimate (log intensity, higher = more binding, comparable within an allelic series) with PAX4 [5]; 10.9 upbm affinity estimate (log intensity, higher = more binding, comparable within an allelic series) with PAX4 [6].
As to CCGTCCGA, the binding signal was 9.27 upbm affinity estimate (log intensity, higher = more binding, comparable within an allelic series) with PAX4 [1]; 9.39 upbm affinity estimate (log intensity, higher = more binding, comparable within an allelic series) with PAX4 [2]; 9.28 upbm affinity estimate (log intensity, higher = more binding, comparable within an allelic series) with PAX4 [3]; 9.26 upbm affinity estimate (log intensity, higher = more binding, comparable within an allelic series) with PAX4 [4]; 9.27 upbm affinity estimate (log intensity, higher = more binding, comparable within an allelic series) with PAX4 [5]; 6.64 upbm affinity estimate (log intensity, higher = more binding, comparable within an allelic series) with PROP1 [7]. The binding signal with PROP1 [8] is 6.59 upbm affinity estimate (log intensity, higher = more binding, comparable within an allelic series); with PROP1 [9] it was 6.67 upbm affinity estimate (log intensity, higher = more binding, comparable within an allelic series); with PAX4 [6], 9.25 upbm affinity estimate (log intensity, higher = more binding, comparable within an allelic series).
Take ACCGAGCC: the binding signal is 9.37 upbm affinity estimate (log intensity, higher = more binding, comparable within an allelic series) with PAX4 [1]; 9.52 upbm affinity estimate (log intensity, higher = more binding, comparable within an allelic series) with PAX4 [2]; 9.41 upbm affinity estimate (log intensity, higher = more binding, comparable within an allelic series) in the test with PAX4 [3]; 9.22 upbm affinity estimate (log intensity, higher = more binding, comparable within an allelic series) with PAX4 [4]; 9.25 upbm affinity estimate (log intensity, higher = more binding, comparable within an allelic series) in the test with PAX4 [5]; 6.86 upbm affinity estimate (log intensity, higher = more binding, comparable within an allelic series) in the test with PROP1 [7]. For the same sequence, the binding signal is 6.94 upbm affinity estimate (log intensity, higher = more binding, comparable within an allelic series) with PROP1 [8]; 6.77 upbm affinity estimate (log intensity, higher = more binding, comparable within an allelic series) with PROP1 [9]; 9.41 upbm affinity estimate (log intensity, higher = more binding, comparable within an allelic series) in the test with PAX4 [6].
Take TAATTCGA: the binding signal is 11.8 upbm affinity estimate (log intensity, higher = more binding, comparable within an allelic series) with PAX4 [1]; 12.4 upbm affinity estimate (log intensity, higher = more binding, comparable within an allelic series) with PAX4 [2]; 11.7 upbm affinity estimate (log intensity, higher = more binding, comparable within an allelic series) with PAX4 [3]; 10.6 upbm affinity estimate (log intensity, higher = more binding, comparable within an allelic series) with PAX4 [4]; 11.2 upbm affinity estimate (log intensity, higher = more binding, comparable within an allelic series) with PAX4 [5]; 11 upbm affinity estimate (log intensity, higher = more binding, comparable within an allelic series) with PAX4 [6].
AGGTTGCC: the binding signal in the test with PAX4 [1] is 9.39 upbm affinity estimate (log intensity, higher = more binding, comparable within an allelic series); with PAX4 [2], 9.33 upbm affinity estimate (log intensity, higher = more binding, comparable within an allelic series); with PAX4 [3], 9.49 upbm affinity estimate (log intensity, higher = more binding, comparable within an allelic series); with PAX4 [4], 9.35 upbm affinity estimate (log intensity, higher = more binding, comparable within an allelic series); with PAX4 [5], 9.33 upbm affinity estimate (log intensity, higher = more binding, comparable within an allelic series); with PAX4 [6] it was 9.35 upbm affinity estimate (log intensity, higher = more binding, comparable within an allelic series).
